6 molecules from PubChem BioAssay can be followed below.

Activity calls are given as the source filed them.

A short description of assay [1]: small molecules captured by biotinylated probe aFSTL3 – biochemical, small-molecule microarray, fluorescence 635/667, stem cell growth factor project, primary screen (AID 1064).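 Also: measures binding of the biotinylated anti-FSTL3 antibody to printed compounds.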 As to conditions: higher = more signal.
Assay [2] can be described thus: binders from COS7 lysate, DM2A8 probe, primary screen, torsin A project, cell lysate, small-molecule microarray, fluorescence 635/667 (AID 1065). As to conditions: higher = more signal, COS7 lysate expressing mutant human TOR1A.
The nature of assay [3]: small molecules captured by biotinylated probe aFGF2 – biochemical, small-molecule microarray, fluorescence 635/667, stem cell growth factor project, primary screen (AID 1067).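 Also: measures binding of biotinylated aFGF2 protein to printed compounds on slides; z-score merges feature fluorescence and signal-to-noise across triplicate slides.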 As to conditions: higher = more signal.
Assay [4] is described as follows: small molecules captured by biotinylated probe aFGF10 – biochemical, small-molecule microarray, fluorescence 635/667, stem cell growth factor project, primary screen (AID 1071).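 Also: score merges 667 nm spot intensity and signal to noise from triplicate slides.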 As to conditions: higher = more signal.
The target in assay [5] is Neurogenic locus notch homolog protein 2 (Homo sapiens) (UniProt Q04721). The assay is described as follows: small molecules binding Notch2 protein – biochemical, small-molecule microarray, 635 nm fluorescence, stem cell growth factors, primary screen (AID 1073). The conditions noted are these: higher = more signal.
The target of assay [6] is Pro-neuregulin-1, membrane-bound isoform (Homo sapiens) (UniProt Q02297). The assay is described as follows: small molecules binding neuregulin-1 protein – biochemical, small-molecule microarray, fluorescence 635/667, psychiatric disease protein project, primary screen (AID 1075).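 Also: score combines 667 nm spot fluorescence with signal to noise.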 As to conditions: NRG1 binding, 635 nm fluorescence, higher = more signal.
Assay [7] deals with Neuregulin-1 EGF-like domain. The assay is described as follows: small molecules binding NRG1 EGF domain – biochemical, small-molecule microarray, 635 nm fluorescence, primary screen (AID 1081).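 Also: binding of the protein to compounds printed on small-molecule microarray slides.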 As to conditions: higher = more signal.
A short description of assay [8]: FRG1 expression reporter modulators in myotubes – cell-based, C2C12 myotubes, firefly/Renilla luciferase, luminescence, FRG1 inhibition for FSHD, primary screen (AID 1084). As to conditions: FRG1 promoter luciferase, higher = more signal, called active from +8 up or from −8 down.
Assay [9] in a line: small molecules captured by biotinylated probe aFST – biochemical, small-molecule microarray, fluorescence 635/667, stem cell growth factor project, primary screen (AID 1086).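 Also: score merges 667 nm fluorescence with signal-to-noise of each printed compound spot.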 As to conditions: higher = more signal.
Assay [10] in a line: binders of probe aHhip on microarray, primary screen, stem cell growth factor project, biochemical, small-molecule microarray, fluorescence 635/667 (AID 1087).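 Also: score merges spot fluorescence at 667nm with spot signal to noise ratio.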 As to conditions: higher = more signal.
In assay [11] the test system is PRMT1 (protein arginine N-methyltransferase 1). Description: small molecules binding arginine methyltransferase PRMT1 – biochemical, small-molecule microarray, 635 nm fluorescence, primary screen (AID 1088).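 Also: binding of Prmt1 protein to compounds spotted on small-molecule microarray slides.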 As to conditions: higher = more signal.
A short description of assay [12]: growth effects on S. cerevisiae YJM789 – YJM789 clinical isolate, OD600, 24 h, basal, primary screen (AID 1089).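 Also: growth of clinical yeast isolate S. cerevisiae YJM 789 seeded 1000 cells per well; test concentration not given here.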 The conditions noted are these: higher = more signal, called active from +8 up or from −8 down.
Assay [13] in a line: S. pombe growth modifiers, basal conditions – strain 972, OD600, 24 h, no modulator, primary screen (AID 1090).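 Also: basal condition with compound alone and no growth modifier present; test concentration not given here.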 The conditions noted are these: S. pombe 972 growth, higher = more signal, called active from +8 up or from −8 down.
Assay [14] is described as follows: budding yeast growth modifiers under rapamycin – strain BY4716, OD600, 96 h, primary screen (AID 1091). Also: test concentration not given here. The conditions noted are these: S. cerevisiae BY4716 + rapamycin, higher = more signal, called active from +8 up or from −8 down.
Assay [15] has as its target Torsin-1A-interacting protein 2 (Homo sapiens) (UniProt Q8NFQ8). Description: small molecules binding lysate-expressed LULL1 – cell lysate, human LULL1 lysate, 635/667 nm fluorescence, primary screen (AID 1092).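 Also: probe is lysate of COS7 cells overexpressing human LULL1; score merges per-feature 667 nm fluorescence with signal-to-noise.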 As to conditions: small-molecule microarray, hLULL1 lysate binding, 635 nm fluorescence; higher = more signal.
A short description of assay [16]: optical density change of DRC41 E. coli – strain DRC41, OD650, 24 h, E. coli filamentation project, primary screen (AID 1093).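 Also: MC1000 strain lacking acrAB efflux and sulA so SOS filamentation is blocked; test concentration not given here.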 The conditions noted are these: E. coli DRC41 growth, higher = more signal, called active from +8 up or from −8 down.
Assay [17] can be described thus: probe aLefty2 binding to arrayed compounds – biochemical, biotinylated probe, 635/667 nm fluorescence, primary screen (AID 1094).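 Also: score merges spot fluorescence near 667 nm with spot signal-to-noise ratio.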 As to conditions: small-molecule microarray, higher = more signal.
The subject of assay [18] is Noggin (protein binding on small-molecule microarray). The assay is described as follows: small molecules binding Noggin protein – biochemical, 635/667 nm fluorescence, primary screen (AID 1095).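 Also: score merges 667 nm feature fluorescence with signal to noise over triplicate slides.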 As to conditions: 635 nm fluorescence, higher = more signal.
For assay [19], the target named is Neurogenic locus notch homolog protein 3 (Homo sapiens) (UniProt Q9UM47). The assay is described as follows: small molecules binding NOTCH3 protein – biochemical, 635/667 nm fluorescence, primary screen (AID 1096). The conditions noted are these: small-molecule microarray, 635 nm fluorescence, higher = more signal.
A short description of assay [20]: probe aEGFR binding to arrayed compounds – biochemical, biotinylated probe, 635/667 nm fluorescence, primary screen (AID 1097).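 Also: probe is a biotinylated anti-EGFR antibody binding compounds printed on slides; score combines fluorescence near 667 nm and signal to noise of each spot.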 The conditions noted are these: small-molecule microarray, higher = more signal.

Chain of Pro-neuregulin-1, membrane-bound isoform (Homo sapiens) (Q02297 whole entry, looked up, the tested form may be a part, canonical isoform): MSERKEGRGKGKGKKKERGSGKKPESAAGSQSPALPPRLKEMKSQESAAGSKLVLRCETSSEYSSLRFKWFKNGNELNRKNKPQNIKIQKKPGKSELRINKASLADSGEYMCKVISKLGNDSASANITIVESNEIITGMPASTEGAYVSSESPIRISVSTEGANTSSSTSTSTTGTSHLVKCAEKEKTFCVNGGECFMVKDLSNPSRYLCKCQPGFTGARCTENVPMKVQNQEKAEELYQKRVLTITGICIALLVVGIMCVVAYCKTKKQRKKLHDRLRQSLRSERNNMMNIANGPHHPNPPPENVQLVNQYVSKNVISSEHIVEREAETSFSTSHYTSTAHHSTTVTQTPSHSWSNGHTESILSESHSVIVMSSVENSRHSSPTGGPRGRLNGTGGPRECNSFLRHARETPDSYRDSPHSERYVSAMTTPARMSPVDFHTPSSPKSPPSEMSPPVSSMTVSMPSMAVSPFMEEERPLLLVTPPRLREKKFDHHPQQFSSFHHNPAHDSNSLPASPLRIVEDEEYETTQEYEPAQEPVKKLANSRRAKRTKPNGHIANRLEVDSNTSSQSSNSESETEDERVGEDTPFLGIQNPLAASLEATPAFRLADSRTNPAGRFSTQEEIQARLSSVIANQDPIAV
Chain of Neurogenic locus notch homolog protein 3 (Homo sapiens) (Q9UM47 whole entry, looked up): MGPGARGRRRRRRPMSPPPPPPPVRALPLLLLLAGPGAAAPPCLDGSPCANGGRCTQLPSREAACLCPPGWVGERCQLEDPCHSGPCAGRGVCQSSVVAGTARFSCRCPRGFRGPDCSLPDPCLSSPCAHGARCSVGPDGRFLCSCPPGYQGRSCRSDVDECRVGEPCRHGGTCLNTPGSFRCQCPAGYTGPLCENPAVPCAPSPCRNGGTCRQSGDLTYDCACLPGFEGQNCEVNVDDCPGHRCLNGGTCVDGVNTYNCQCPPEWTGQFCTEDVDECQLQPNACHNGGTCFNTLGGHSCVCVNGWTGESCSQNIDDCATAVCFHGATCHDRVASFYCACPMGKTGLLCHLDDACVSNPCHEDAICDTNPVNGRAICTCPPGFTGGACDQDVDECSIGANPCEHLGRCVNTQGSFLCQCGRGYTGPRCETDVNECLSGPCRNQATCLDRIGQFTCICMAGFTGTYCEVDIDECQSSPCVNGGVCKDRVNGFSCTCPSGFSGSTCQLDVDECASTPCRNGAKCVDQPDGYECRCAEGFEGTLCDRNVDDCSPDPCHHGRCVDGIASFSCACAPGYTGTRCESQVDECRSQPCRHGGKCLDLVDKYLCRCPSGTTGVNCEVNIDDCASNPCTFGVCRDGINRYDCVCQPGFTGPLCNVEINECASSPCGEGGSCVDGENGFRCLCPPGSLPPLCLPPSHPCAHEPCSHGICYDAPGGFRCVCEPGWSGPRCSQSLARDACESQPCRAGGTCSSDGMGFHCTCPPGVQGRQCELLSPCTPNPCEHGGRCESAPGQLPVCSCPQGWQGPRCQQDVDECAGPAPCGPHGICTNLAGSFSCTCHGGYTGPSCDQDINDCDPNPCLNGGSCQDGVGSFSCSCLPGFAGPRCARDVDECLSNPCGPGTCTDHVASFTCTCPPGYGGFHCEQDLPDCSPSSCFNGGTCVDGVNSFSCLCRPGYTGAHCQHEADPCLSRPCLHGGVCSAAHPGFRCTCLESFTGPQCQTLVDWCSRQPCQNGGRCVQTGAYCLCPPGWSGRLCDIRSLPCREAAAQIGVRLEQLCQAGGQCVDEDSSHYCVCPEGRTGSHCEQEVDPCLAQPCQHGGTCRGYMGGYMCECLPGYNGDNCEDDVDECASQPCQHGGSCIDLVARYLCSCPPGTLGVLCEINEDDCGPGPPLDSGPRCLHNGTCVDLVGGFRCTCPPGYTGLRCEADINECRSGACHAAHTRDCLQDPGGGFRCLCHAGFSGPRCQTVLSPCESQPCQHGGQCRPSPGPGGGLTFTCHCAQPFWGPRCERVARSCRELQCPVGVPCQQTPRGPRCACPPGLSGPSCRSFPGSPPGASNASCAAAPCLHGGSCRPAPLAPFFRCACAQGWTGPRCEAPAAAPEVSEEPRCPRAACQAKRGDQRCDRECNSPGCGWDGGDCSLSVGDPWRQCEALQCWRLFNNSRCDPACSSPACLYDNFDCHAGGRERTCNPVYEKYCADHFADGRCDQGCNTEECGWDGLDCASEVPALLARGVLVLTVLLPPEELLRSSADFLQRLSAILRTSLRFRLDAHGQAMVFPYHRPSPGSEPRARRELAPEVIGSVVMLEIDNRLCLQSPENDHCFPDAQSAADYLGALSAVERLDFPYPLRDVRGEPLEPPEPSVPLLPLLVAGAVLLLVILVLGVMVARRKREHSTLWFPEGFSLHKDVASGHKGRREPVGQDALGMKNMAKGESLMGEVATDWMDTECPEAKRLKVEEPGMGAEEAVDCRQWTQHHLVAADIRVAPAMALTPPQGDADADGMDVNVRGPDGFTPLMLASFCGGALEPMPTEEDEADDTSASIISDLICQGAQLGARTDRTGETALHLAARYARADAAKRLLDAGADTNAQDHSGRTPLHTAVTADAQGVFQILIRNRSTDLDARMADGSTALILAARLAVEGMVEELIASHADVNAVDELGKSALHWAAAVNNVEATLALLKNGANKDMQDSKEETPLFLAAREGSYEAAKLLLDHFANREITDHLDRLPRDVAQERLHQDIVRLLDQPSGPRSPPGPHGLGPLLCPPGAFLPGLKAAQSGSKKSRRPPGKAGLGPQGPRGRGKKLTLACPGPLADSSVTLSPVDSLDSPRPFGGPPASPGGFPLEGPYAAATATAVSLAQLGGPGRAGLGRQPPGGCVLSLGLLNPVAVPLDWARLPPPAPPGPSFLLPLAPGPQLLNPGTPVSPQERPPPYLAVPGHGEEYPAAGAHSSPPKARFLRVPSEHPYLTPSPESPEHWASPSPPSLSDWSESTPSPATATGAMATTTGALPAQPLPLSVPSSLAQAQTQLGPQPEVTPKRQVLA
Chain of Torsin-1A-interacting protein 2 (Homo sapiens) (Q8NFQ8 whole entry, looked up): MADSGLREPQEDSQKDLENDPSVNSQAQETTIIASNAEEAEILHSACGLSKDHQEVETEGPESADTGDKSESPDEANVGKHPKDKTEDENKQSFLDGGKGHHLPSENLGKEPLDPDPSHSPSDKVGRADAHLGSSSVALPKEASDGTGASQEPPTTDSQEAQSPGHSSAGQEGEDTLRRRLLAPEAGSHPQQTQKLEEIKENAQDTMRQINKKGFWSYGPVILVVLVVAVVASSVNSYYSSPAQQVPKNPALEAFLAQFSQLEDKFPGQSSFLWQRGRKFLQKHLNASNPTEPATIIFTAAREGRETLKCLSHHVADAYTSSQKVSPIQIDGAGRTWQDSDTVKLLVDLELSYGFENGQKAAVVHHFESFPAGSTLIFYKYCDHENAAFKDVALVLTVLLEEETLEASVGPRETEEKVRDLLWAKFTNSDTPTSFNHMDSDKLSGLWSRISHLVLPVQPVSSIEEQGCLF

`O=C1O[C@@H](c2ccccc2)[C@@H](c2ccccc2)N2[C@@H](c3ccc(O)cc3)[C@]3(C(=O)Nc4ccc(C#CC5(O)CCCCCC5)cc43)[C@@H](C(=O)N3CCCCCCC3)[C@H]12`: the composite z-score in assay [1] was 2.55; in assay [2], 2; in assay [3], 0.764; in assay [4] it was 0.876; in assay [5], 1.66; in assay [6], 2.49. Also, the composite z-score was 1.27 in assay [7]; 2.79 in [9]; 0.67 in [10]; 1.54 in [11]; 4.45 in [15]; 1.42 in [17]. Besides, the composite z-score in [18] was 2.41; in [19], 1.07; in [20] it was 1.24. The z-score in assay [8] is -0.849 (inactive); in assay [12], 1.16 (inactive); in assay [13], 0.321 (inactive); in [14] it was 2.09 (inactive); in assay [16], 0.26 (inactive).
Turning to `CCCCCCCCCCC(O)C1C=CC2C(=O)N(Cc3ccccc3)C(=O)C2N1n1cnnc1` (stereo not given), the composite z-score in assay [1] stood at 0.794; in assay [2], 0.0622; in assay [3], 0.279; in assay [4], 0.137; in assay [5] it was 0.53; in [6] it was 0.919. The composite z-score in assay [7] turned out to be 0.843; in [9] it was 1.08; in assay [10] it was 0.582; in assay [11], 1.14; in [15], 2.75; in [17] it was 0.326. The values for the composite z-score in assay [18], in assay [19] and in assay [20] were -0.331, 0.55 and 0.0773, respectively. For the same molecule, the z-score in assay [8] was 1.91 (inactive); in assay [12], 0.187 (inactive); in [13] it was -0.25 (inactive); in [14] it was -0.976 (inactive); in [16], -1.45 (inactive).
In the case of `O=C1OCCC/C=C\[C@H]2OC34C=CCN(Cn5nnc6ccccc65)C(=O)[C@H]3N(CCCCCO)C(=O)[C@@H]4C12` (stereo not given in full), the composite z-score is 0.0227 in assay [1]; -0.126 in assay [2]; -0.145 in [3]; -0.821 in assay [4]; -0.919 in [5]; 0.865 in assay [6]. In addition, the composite z-score in [7] was 0.443; in assay [9] it was -0.666; in assay [10], -0.206; in assay [11], -1.29; in assay [15] it was 1.04; in [17], -0.114. In addition, the composite z-score is -0.808 in assay [18], -0.0037 in assay [19] and -0.174 in assay [20]. Also, the z-score in [8] is 0.406 (inactive); in assay [12], -0.401 (inactive); in [13] it was -0.745 (inactive); in [14] it was -1.83 (inactive); in [16], 0.498 (inactive).
`O=c1oc(-c2ccccc2)nc2cc(Br)ccc12`: the composite z-score in assay [1] is -0.0862; in [2], 0.0961; in assay [3], -0.103; in assay [4], 0.298; in [5], 0.325; in assay [6], -0.0187. Also, the composite z-score in [7] is 0.52; in assay [9], 0.127; in assay [10], -0.287; in [11] it was 0.35; in assay [15] it was 0.711; in [17], -0.0478. Besides, the figures for the composite z-score in assay [18], in [19] and in assay [20] were 0.625, 0.693 and -0.111, respectively. Also, the z-score is -0.409 (inactive) in [8]; 0.844 (inactive) in [12]; -1.43 (inactive) in assay [13]; -0.0605 (inactive) in assay [14]; 0.258 (inactive) in assay [16].
Consider `COCCOC(=O)N1C(=O)[C@@]2(c3cc(C#CCNC(N)=O)ccc31)[C@H](c1ccccc1OCCO)N1[C@H](c3ccccc3)[C@H](c3ccccc3)OC(=O)[C@H]1[C@@H]2C(N)=O`, for which the composite z-score is -0.309 in assay [1]; 0.092 in assay [2]; -0.171 in assay [3]; 0.244 in assay [4]; 0.77 in [5]; 0.429 in assay [6]. In addition, the composite z-score in [7] was 0.874; in [9], 0.477; in assay [10], -0.284; in assay [11], 1.55; in assay [15], -0.0889; in assay [17], -0.0823. The composite z-score in assay [18] was 1.1; in [19], 1.09; in assay [20] it was -0.0512. Also, the z-score in [8] is -1.33 (inactive); in assay [12], 1.86 (inactive); in [13] it was 1.59 (inactive); in [14] it was 3.25 (inactive); in [16], -0.244 (inactive).
With `O=C1C2C=CC(C(O)c3ccc(B(O)O)cc3)N(Nc3ccccc3)C2C(=O)N1c1ccccc1` (stereo not given), the composite z-score was 0.72 in assay [1]; 0.0762 in [2]; 0.0533 in [3]; -0.132 in [4]; 0.971 in assay [5]; 1.38 in [6]. Besides, the composite z-score in [7] was -0.401; in assay [9], 0.302; in assay [10] it was -0.299; in assay [11], -0.592; in assay [15] it was 0.935; in [17], 0.229. Besides, the composite z-score in assay [18] is -1.11; in [19], -0.085; in assay [20], -0.041. Also, the z-score in assay [8] was 4.59 (inactive); in assay [12], 0.428 (inactive); in [13] it was -4.7 (inactive); in assay [14], 0.642 (inactive); in assay [16] it was -1.2 (inactive).
